Source: PubChem BioAssay (NCI)
The panel holds about 83,000 compounds, 20% with a hit somewhere; the sample as a whole holds those more often.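 Plates (96-well) were seeded with cells, treated with compound at one concentration, and incubated for 48 hours before percent growth was determined.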 Activity calls are given as the source filed them. How the source made its calls: active means growth percent below 10; inactive means the rest.

What was measured:
Test in all cases: NCI-60 one-dose screen, 48 h (100 = growth as untreated, 0 = no growth, -100 = all killed)
Settings in all cases: 10 µM unless noted
SR leukemia = test system: SR leukemia
OVCAR-8 ovarian = test system: OVCAR-8 ovarian
OVCAR-5 ovarian = test system: OVCAR-5 ovarian
OVCAR-4 ovarian = test system: OVCAR-4 ovarian
SK-OV-3 ovarian = test system: SK-OV-3 ovarian
IGROV1 ovarian = test system: IGROV1 ovarian
OVCAR-3 ovarian = test system: OVCAR-3 ovarian
HS 578T breast = test system: HS 578T breast
NCI/ADR-RES ovarian = test system: NCI/ADR-RES ovarian
BT-549 breast = test system: BT-549 breast
MDA-MB-435 melanoma = test system: MDA-MB-435 melanoma
SW-620 colon = test system: SW-620 colon
MCF7 breast = test system: MCF7 breast
HCT-116 colon = test system: HCT-116 colon
HCC-2998 colon = test system: HCC-2998 colon
KM12 colon = test system: KM12 colon
T-47D breast = test system: T-47D breast

Measured: growth

CCCCCCCCCCCCCCCC1=NC(C)(C)CN1C(C)C
inactive: OVCAR-5 ovarian 56.2% | OVCAR-4 ovarian 24.3% | BT-549 breast 71.3%
active: SR leukemia -49.7% | OVCAR-8 ovarian -16.8% | SK-OV-3 ovarian -6.62% | IGROV1 ovarian -32.9% | OVCAR-3 ovarian -43.2% | HS 578T breast -31.6% | NCI/ADR-RES ovarian -22% | MDA-MB-435 melanoma -59.3% | SW-620 colon -69.1% | MCF7 breast -27.6% | HCT-116 colon -73.5% | HCC-2998 colon -89.9% | KM12 colon -73.2%

CCN1C(=O)N(CC)C2C1N=C(SC)N2/N=C/C=C/c1ccccc1OC (stereo not drawn)
inactive: SR leukemia 13.3% | OVCAR-8 ovarian 10.9% | OVCAR-5 ovarian 37.2% | OVCAR-4 ovarian 50.5% | SK-OV-3 ovarian 18.9% | IGROV1 ovarian 22.2% | HS 578T breast 59.2% | T-47D breast 54.2% | BT-549 breast 12.8% | MCF7 breast 12.9% | HCC-2998 colon 10.5%
active: OVCAR-3 ovarian -18.9% | NCI/ADR-RES ovarian -0.869% | MDA-MB-435 melanoma 2.95% | HCT-116 colon 6.51% | KM12 colon 4.92%

COc1cc(/C=N/NC(=O)Cn2c(-c3ccc(C)o3)nc3ccccc32)ccc1OCc1ccccc1
inactive: SR leukemia 74.5% | OVCAR-8 ovarian 81.3% | OVCAR-5 ovarian 88.1% | OVCAR-4 ovarian 90% | SK-OV-3 ovarian 91.7% | IGROV1 ovarian 94.3% | OVCAR-3 ovarian 82% | HS 578T breast 70.4% | NCI/ADR-RES ovarian 92.6% | T-47D breast 69.2% | BT-549 breast 92% | MDA-MB-435 melanoma 96.9% | SW-620 colon 89.9% | MCF7 breast 76.2% | HCT-116 colon 71.9% | KM12 colon 85.1%

CN1C(=O)C(C(=O)/C=C/c2ccccc2C(=O)O)C(=O)N(C)C1=O
inactive: SR leukemia 98.1% | OVCAR-8 ovarian 102% | OVCAR-5 ovarian 104% | OVCAR-4 ovarian 109% | SK-OV-3 ovarian 88.8% | IGROV1 ovarian 119% | OVCAR-3 ovarian 110% | HS 578T breast 98.5% | NCI/ADR-RES ovarian 114% | T-47D breast 89.2% | BT-549 breast 90.4% | MDA-MB-435 melanoma 101% | SW-620 colon 109% | MCF7 breast 112% | HCC-2998 colon 116% | KM12 colon 104%

COc1cc(CN2CCC(N3CCCC3=O)c3ccccc32)cc(OC)c1OC (stereo not drawn)
inactive: SR leukemia 59.1% | OVCAR-8 ovarian 84.2% | OVCAR-5 ovarian 103% | OVCAR-4 ovarian 41.3% | SK-OV-3 ovarian 100% | IGROV1 ovarian 90.5% | OVCAR-3 ovarian 100% | HS 578T breast 88.3% | NCI/ADR-RES ovarian 67.3% | T-47D breast 68.3% | BT-549 breast 124% | MDA-MB-435 melanoma 90.4% | SW-620 colon 92.3% | MCF7 breast 70.9% | HCT-116 colon 68.8% | HCC-2998 colon 93.2% | KM12 colon 97.1%

CS(=O)(=O)c1ccc(C(=O)Nc2ccc(Cl)c(-c3ccccn3)c2)c(Cl)c1
active: SR leukemia 9.7% | OVCAR-3 ovarian -11.1% | HCC-2998 colon 5.78%
inactive: OVCAR-8 ovarian 23.3% | OVCAR-5 ovarian 33.6% | OVCAR-4 ovarian 26.8% | SK-OV-3 ovarian 19.2% | IGROV1 ovarian 25.2% | HS 578T breast 51.1% | NCI/ADR-RES ovarian 11.1% | T-47D breast 16.6% | BT-549 breast 11.8% | MDA-MB-435 melanoma 14.1% | MCF7 breast 20.4% | HCT-116 colon 11.7% | KM12 colon 13.7%

O=C(c1ccccc1)C1OC1C(=O)c1ccccc1 (stereo not drawn)
inactive: SR leukemia 14.3% | OVCAR-8 ovarian 25.4% | OVCAR-5 ovarian 30.2% | OVCAR-4 ovarian 60.1% | SK-OV-3 ovarian 54.3% | IGROV1 ovarian 24.6% | OVCAR-3 ovarian 35.2% | HS 578T breast 54.2% | BT-549 breast 92.1% | MCF7 breast 16.8% | HCC-2998 colon 69.8% | KM12 colon 55.5%
active: NCI/ADR-RES ovarian -18.5% | T-47D breast -7.04% | MDA-MB-435 melanoma 1.06% | HCT-116 colon -5.13%

CCCCCCCC/C=C/CCCCCCCC1=NC(C)(C)CN1c1ccccc1
inactive: SR leukemia 71.8% | OVCAR-8 ovarian 87.3% | OVCAR-5 ovarian 113% | OVCAR-4 ovarian 80.2% | SK-OV-3 ovarian 99.1% | IGROV1 ovarian 101% | OVCAR-3 ovarian 90.8% | HS 578T breast 89.5% | NCI/ADR-RES ovarian 98.1% | T-47D breast 81.2% | BT-549 breast 105% | MDA-MB-435 melanoma 50.3% | SW-620 colon 82% | MCF7 breast 86.3% | HCT-116 colon 62.8% | HCC-2998 colon 103% | KM12 colon 105%

CCCCCCCCCCCCCC1=NC(C)(C)CN1C(C)C
inactive: OVCAR-5 ovarian 39.7% | BT-549 breast 22.8%
active: SR leukemia -46.5% | OVCAR-8 ovarian -12.4% | OVCAR-4 ovarian 7.76% | SK-OV-3 ovarian -2.05% | IGROV1 ovarian -30.4% | OVCAR-3 ovarian -56.3% | HS 578T breast -28.1% | NCI/ADR-RES ovarian -12.4% | T-47D breast -22.3% | MDA-MB-435 melanoma -57.3% | MCF7 breast -41.3% | HCT-116 colon -72.6% | HCC-2998 colon -90.6% | KM12 colon -75.5%

CCOC(=O)C1C(=O)C=C(c2ccccc2)CC1c1sc(N(C)Cc2ccccc2)nc1Cl (stereo not drawn)
inactive: SR leukemia 81.4% | OVCAR-8 ovarian 89.2% | OVCAR-5 ovarian 107% | OVCAR-4 ovarian 90.7% | SK-OV-3 ovarian 87.4% | IGROV1 ovarian 110% | OVCAR-3 ovarian 102% | HS 578T breast 76.2% | NCI/ADR-RES ovarian 94.6% | BT-549 breast 96.1% | MDA-MB-435 melanoma 96.2% | SW-620 colon 90.3% | MCF7 breast 79.9% | HCT-116 colon 80.1% | HCC-2998 colon 109% | KM12 colon 90.9%

O=c1c2cc(Br)cc(Br)c2nc(-c2ccc(Cl)cc2)n1/N=C\c1ccccc1F
inactive: SR leukemia 81% | OVCAR-8 ovarian 47% | OVCAR-5 ovarian 64.8% | SK-OV-3 ovarian 49.6% | IGROV1 ovarian 39.1% | OVCAR-3 ovarian 56.4% | HS 578T breast 60.8% | NCI/ADR-RES ovarian 53.7% | T-47D breast 69.7% | MDA-MB-435 melanoma 81.2% | SW-620 colon 82.5% | MCF7 breast 56.1% | HCT-116 colon 32.8% | HCC-2998 colon 85.4% | KM12 colon 72.2%
active: OVCAR-4 ovarian -9.05%

COc1cc(Cl)cc(-c2nn(C(=O)NCCN3CCOCC3)cc2-c2ccncc2)c1
inactive: SR leukemia 29.8% | OVCAR-8 ovarian 72.9% | OVCAR-5 ovarian 99.5% | OVCAR-4 ovarian 102% | SK-OV-3 ovarian 48.7% | IGROV1 ovarian 61.5% | OVCAR-3 ovarian 20.3% | HS 578T breast 97% | NCI/ADR-RES ovarian 60.9% | T-47D breast 57.4% | BT-549 breast 115% | SW-620 colon 57.5% | MCF7 breast 28.1% | HCT-116 colon 51.3% | HCC-2998 colon 88.6% | KM12 colon 61.7%

O=C(NCCN1CCCCC1)n1cc(-c2ccncc2)c(-c2ccc(Cl)c(O)c2)n1
inactive: SR leukemia 70.9% | OVCAR-8 ovarian 89.1% | OVCAR-5 ovarian 96.5% | OVCAR-4 ovarian 122% | SK-OV-3 ovarian 71.5% | IGROV1 ovarian 74% | OVCAR-3 ovarian 113% | HS 578T breast 92.5% | NCI/ADR-RES ovarian 95.6% | T-47D breast 79.2% | MDA-MB-435 melanoma 58.9% | SW-620 colon 100% | MCF7 breast 91% | HCT-116 colon 44.6% | HCC-2998 colon 113% | KM12 colon 102%

Cc1cc(N)cc(C)c1-c1c(Br)cc(N)cc1Br
inactive: OVCAR-8 ovarian 31% | OVCAR-5 ovarian 45.9% | OVCAR-4 ovarian 61.9% | IGROV1 ovarian 21% | HS 578T breast 34.1% | T-47D breast 36.3% | BT-549 breast 35.8% | SW-620 colon 34.5% | MCF7 breast 27.1% | HCT-116 colon 23.3% | HCC-2998 colon 42.3% | KM12 colon 23.8%
active: SR leukemia 9.99% | SK-OV-3 ovarian 6.33% | OVCAR-3 ovarian 1.61% | NCI/ADR-RES ovarian -1.83% | MDA-MB-435 melanoma -44.3%

C=CCN1C(=O)/C(=c2\sc3n(c2=O)C2C(NN=3)N(CC)C(=O)N2CC)c2ccccc21 (stereo not drawn)
active: OVCAR-3 ovarian -11.4% | NCI/ADR-RES ovarian -1.04% | MDA-MB-435 melanoma -30.2% | HCC-2998 colon 4.46%
inactive: SR leukemia 23.8% | OVCAR-8 ovarian 19% | OVCAR-5 ovarian 44.9% | OVCAR-4 ovarian 65.6% | SK-OV-3 ovarian 34.2% | IGROV1 ovarian 35.4% | HS 578T breast 59.4% | BT-549 breast 25% | SW-620 colon 30.9% | MCF7 breast 16.6% | HCT-116 colon 10.7% | KM12 colon 20.1%

Cc1[nH]c2ccccc2c1C1=CC(=O)C=CC1=O
inactive: SR leukemia 12.2% | OVCAR-8 ovarian 89.3% | OVCAR-5 ovarian 103% | OVCAR-4 ovarian 85.6% | SK-OV-3 ovarian 120% | IGROV1 ovarian 79.6% | OVCAR-3 ovarian 36.7% | HS 578T breast 99.7% | NCI/ADR-RES ovarian 77% | T-47D breast 28.5% | BT-549 breast 96.9% | MDA-MB-435 melanoma 38.9% | SW-620 colon 69.2% | MCF7 breast 55.3% | HCT-116 colon 82.4% | KM12 colon 88.2%

C=CCOC(=O)C1=C(C)NC2=C(C(=O)CCC2)C1c1ccc(F)cc1 (stereo not drawn)
inactive: SR leukemia 92.2% | OVCAR-8 ovarian 97% | OVCAR-5 ovarian 98% | OVCAR-4 ovarian 98.7% | SK-OV-3 ovarian 86.6% | IGROV1 ovarian 99.2% | OVCAR-3 ovarian 109% | HS 578T breast 88.4% | NCI/ADR-RES ovarian 101% | T-47D breast 89.4% | BT-549 breast 99.4% | MDA-MB-435 melanoma 101% | SW-620 colon 94.4% | MCF7 breast 95.6% | HCT-116 colon 92.3% | HCC-2998 colon 104% | KM12 colon 93.8%

O=C(c1ccccc1)C(CCc1ccccn1)CCc1ccccn1
inactive: SR leukemia 83.3% | OVCAR-8 ovarian 109% | OVCAR-5 ovarian 99.6% | OVCAR-4 ovarian 111% | SK-OV-3 ovarian 95.8% | IGROV1 ovarian 93.2% | OVCAR-3 ovarian 103% | HS 578T breast 121% | NCI/ADR-RES ovarian 105% | T-47D breast 92.3% | BT-549 breast 106% | MDA-MB-435 melanoma 108% | SW-620 colon 107% | MCF7 breast 106% | HCC-2998 colon 96.5% | KM12 colon 109%

CC1(C)OC2OC3C(CN)OC(c4ccccc4)OC3C2O1 (stereo not drawn)
inactive: SR leukemia 96.2% | OVCAR-8 ovarian 103% | OVCAR-5 ovarian 104% | OVCAR-4 ovarian 111% | SK-OV-3 ovarian 104% | IGROV1 ovarian 121% | OVCAR-3 ovarian 105% | HS 578T breast 118% | NCI/ADR-RES ovarian 100% | T-47D breast 92.6% | BT-549 breast 103% | SW-620 colon 122% | MCF7 breast 103% | HCT-116 colon 101% | HCC-2998 colon 94.9% | KM12 colon 104%
